Measured values reported in PubChem BioAssay AID1578 (Sanford-Burnham Center for Chemical Genomics, 2009).
About 3,000 (1%) of roughly 290,000 compounds were called active. What follows is part of a selection rich in actives, with near analogues and random picks from the rest. A number with no mark means an inactive call. Rule as the data show it: active = inhibition mostly above about 36% (no sharp cut-off); inactive = mostly below about 34%.

Experiment: NOD1 signaling inhibitors, primary screen, cell-based, luminescence, uHTS (AID 1578);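 also: HEK-293T reporter cells stimulated with the NOD1 agonist gamma-tri-DAP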
Settings: NOD1-driven NF-kB luciferase reporter cells, at 4 µM, hits give high values

SMILES	inhibition
COCCN1CCN(C(=O)C2CCC(=O)N(Cc3ccccc3OC)C2)CC1 (configuration not stated)	-18.1%
CC(Oc1ccc(Cl)cc1Cl)c1nc(-c2ccc(NC(=O)c3ccco3)cc2)no1 (configuration not stated)	-12.3%
O=C(c1ccccc1)c1c[nH]c2ccccc12	-14.2%
CCC1CCCCN1S(=O)(=O)c1ccc(S(=O)(=O)N(Cc2cccs2)C2CC2)cc1 (configuration not stated)	7.6%
Cc1nn(C)cc1/C=C/C(=O)c1cccs1	112% (active)
CCc1ccc(-c2csc(NC(=O)C3=NN(c4ccccc4)C(=O)CC3)n2)cc1	51.4%
CCOC(=O)C1CCN(c2ccc(-c3cccs3)nn2)CC1	-0.9%
CCOc1ccc(NC(=O)Nc2cccc(C(=O)O)c2)cc1	97.4% (active)
O=C(C1=NNCC1c1ccccc1)C1OC1c1ccccc1 (configuration not stated)	15.8%
COc1ccc(S(=O)(=O)Nc2cccc(S(=O)(=O)N3CCCCCC3)c2)cc1	-27%
CCOC(=O)C1CCN(S(=O)(=O)c2ccc3c(c2)CCN3C(C)=O)CC1	6.1%
O=c1cc(C(F)(F)F)[nH]c(=S)n1-c1ccccc1	-3.4%
Cc1nnc(NC(=O)c2nc(S(=O)(=O)Cc3ccccc3C)ncc2Cl)s1	41.7%
CCOC(=O)/C=C/C(=O)OCC(=O)NC(c1ccccc1)c1ccccc1	25.7%
CSc1ccccc1C(=O)Nc1cccc(N(C)S(C)(=O)=O)c1	-8.4%
COc1ccc(-c2nc3c4c(ncn3n2)-c2ccccc2CC42CCCC2)cc1	-3.6%
Cc1ccc(SCC(=O)NCCN2C(=O)CSC2=O)c(C)c1	-23.2%
Nc1nc(Nc2ccccc2)nc2ccccc12	-85.2%
O=C(NCC1CCCO1)c1cc2ccccc2nc1Cl (configuration not stated)	-20.2%
COC(=O)c1c(NC(=O)C2CCC2)sc(C(=O)N(C)C)c1C	-8.7%
Cc1ccc(-n2[nH]c(=O)c(-c3ccccn3)c2C)cc1	65.1% (active)
C=CCOc1ccccc1CNc1cccc(F)c1	2.1%
O=C(c1ccc(Br)cc1)N(c1ccccn1)C1CCCCC1	-12.8%
Cc1nc2cc(CO)ccc2n1C	-15.3%
Nc1cc(-c2ccc(Br)cc2)nc2cc(-c3ccccc3)nn12	-10.5%

SMILES	inhibition
COc1ccc([N+](=O)[O-])c(S(=O)(=O)c2ccc(Cl)cc2)n1	79.2% (active)
CCOC(=O)c1nc2sc(C)c(C)c2c(=O)[nH]1	4.3%
COc1ccc(C(=O)/C=C/C(=O)N(CC(=O)NCCC(C)C)Cc2cccs2)c(O)c1	86.8% (active)
CC(Cl)C(=O)c1ccc2c(c1)CCN2C(=O)C1CC1 (configuration not stated)	43.8%
COc1ccc(CNC(=O)c2ccc(CS(=O)(=O)Cc3ccccc3F)o2)cc1	6%
O=C(CSCC(=O)NC1CC1)Nc1ccc2ccccc2c1	-5.8%
COc1ccc(CNc2cccc3[nH]c(C(F)(F)F)nc23)cc1OC	-14.9%
Cc1oc(-c2cccs2)nc1CS(=O)CC(=O)NCc1ccc2c(c1)OCO2 (configuration not stated)	1.1%
Cc1ccc(C(=O)COC(=O)c2ccc(-c3cnc4ccccc4n3)cc2)cc1C	-22.2%
COC(=O)CCc1ccc(O)cc1	-24%
CCOc1ccc(CCNC(=O)c2cc3sccc3n2C)cc1OCC	26.3%
O=C(NCC(O)c1ccc2ccccc2c1)c1c(F)cccc1F (configuration not stated)	-2.4%
Cc1cccc(NC(=O)CSC2=NN3CCCC(=O)N=C3S2)c1C	7.2%
COc1ccc(C(=O)NNC(=O)Nc2ccc(C)cc2)cc1	-1.6%
Cc1ccsc1/C=N/N1CCOCC1	-33.4%
O=C(NCC1CCCO1)c1ccc(/C=N/O)nc1 (configuration not stated)	-26.9%
O=C1NC(=S)N/C1=C\c1cccnc1	33.9% (active)
CCS(=O)(=O)n1nc(-c2ccccc2)nc1NCc1ccco1	-33.3%
C/C(=N\NC(=O)c1c(Br)cnn1C)c1ccc(NC(=O)c2ccc(F)cc2)cc1	-45.8%
COCCNC(=O)c1ccc(C)c(NC(=O)C2=C(C)OCCS2)c1	-9.9%
CCCCOCCCNC1=NCCCCC1	-5.9%
CCn1cc(C(=O)NCCCOC)c(=O)c2cc(S(=O)(=O)N(C)C3CCCCC3)ccc21	-10.9%
O=C(COc1cccc(Cl)c1)Nc1nc(-c2ccc(S(=O)(=O)N3CCOCC3)cc2)cs1	53.1%
COc1ccc(NC(=O)Cn2ncn3nc(-c4ccc(OC)cc4)cc3c2=O)cc1	-72%
c1ccc(CCn2cnc3ccccc32)cc1	-43.2%

SMILES	inhibition
Cc1ccc2[nH]cc(C(=O)CN3CCN(c4ccccn4)CC3)c2c1	-23%
COc1ccc(C(C(=O)NCC2CCCO2)N(C(=O)CNC(=O)c2cccs2)c2ccc(C)cc2)cc1OC (configuration not stated)	4.3%
CCn1ncc(NC(=O)Nc2cccc(C(F)(F)F)c2)c1C(N)=O	-12.4%
CCCOc1ccc2cc(-c3ccccn3)c(=O)oc2c1	41.1%
NC(=O)c1ccccc1NC(=O)c1ccccc1S(=O)(=O)c1ccccc1[N+](=O)[O-]	-18.3%
NC(=O)N/N=C(/CCCCCC/C(=N\NC(N)=O)c1ccccc1)c1ccccc1	36.6% (active)
O=C1c2cccc3cc([N+](=O)[O-])cc(c23)C(=O)N1/N=C/c1ccc(O)cc1O	8.5%
O=C(O)/C=C\C(=O)NNC(=O)c1cc(-c2ccccc2)n[nH]1	-10%
C=CCNC(=O)COc1ccc(Oc2ccccc2)cc1	52.1% (active)
O=C(C[N+]1(CC#Cc2ccccc2)CCCCC1)c1ccc(Cl)cc1	-15.6%
O=C(O)c1ccc(-c2nc3ccccc3[nH]2)cc1	-38.1%
Cc1ccc(S(=O)(=O)N(C)C)cc1NC(=O)CN1C(=O)NC2(CCCCCC2)C1=O	-38.1%
Cn1c(Oc2ccc(Cl)cc2)c(C=O)c2ccccc21	22.8%
Cc1ccc(S(=O)(=O)N2CCN(C(=O)CSc3nnc(-c4ccco4)o3)CC2)cc1	-19%
CC1CCCN(S(=O)(=O)c2ccc3oc(=O)ccc3c2)C1 (configuration not stated)	-39.5%
N#C/C(=C(/O)c1ccc(F)cc1)c1nc2ccccc2s1	61.2% (active)
Nc1cccc(N2C(=O)c3cccc4c(N)ccc(c34)C2=O)c1	5.7%
O=C1NN(c2ccccc2)C(=O)/C1=C\c1cccn1-c1ccc(Cl)c([N+](=O)[O-])c1	86.9% (active)
CCN(CC)S(=O)(=O)c1cc(NC(=O)COC(=O)c2ccc(NC(=O)CC#N)cc2)ccc1C	-16.4%
CCOc1ccccc1N1CC(C(=O)N2CCc3ccccc32)CC1=O (configuration not stated)	17.6%
COC(=O)C1(CCSC)NC(c2ccco2)C2C(=O)N(C)C(=O)C21 (configuration not stated)	-7.2%
Cc1cc(O)c(C(=O)/C=C/c2ccc(C(C)C)cc2)c(=O)o1	5.9%
Cc1nn(-c2ccccc2)c(C)c1C(=O)OCC(=O)N1CCN(S(=O)(=O)c2ccccc2)CC1	-0.7%
CC(c1ccccc1)N1CCn2c(nc3cc(NC(=O)c4cccs4)ccc32)C1 (configuration not stated)	0.3%
COc1ccc(C2/C(=C(/O)c3ccccc3)C(=O)C(=O)N2C)cc1 (configuration not stated)	-38.6%

SMILES	inhibition
CCSC1=C(C#N)C(=O)n2c1cc1c2CCCC1	67% (active)
O=C(NCc1ccccc1)C1=C[C@@H](c2csc3ccccc23)C[C@@H](OCc2ccc(CO)cc2)O1	43.8% (active)
O=C(O)CSCC(=O)N1CCc2c([nH]c3ccccc23)C1C(F)(F)F (configuration not stated)	-8.5%
O=C(OCc1ccccc1)c1cccnc1Cl	-18.1%
COCCCn1c(SCc2ccccc2)nc2cc(OC)c(OC)cc2c1=N	5.9%
O=C(Nc1nc(-c2ccccc2)cs1)c1ccc(N2CCOCC2)c([N+](=O)[O-])c1	104% (active)
CC(C)(C)c1nc2cc(Cl)c([N+](=O)[O-])cc2o1	-22.4%
Cc1noc(NC(=O)c2cccc(C(F)(F)F)c2)c1Cl	-5.6%
CC(=O)c1cccc(NC(=O)Cn2cnc(S(=O)(=O)N3CCOCC3)c2)c1	-18.3%
Cc1nn(C)c(C(=O)Nc2ccc(Br)cc2F)c1Br	46%
CC(C)(C)c1ccc(C(=O)c2c[nH]c(C(=O)NCCCN3CCOCC3)c2)cc1	-19.7%
O=C1/C(=C/c2cccnc2)CC/C1=C\c1cccnc1	5.4%
CCOC(=O)C1CCCN(C(=O)CCNS(=O)(=O)c2cc(Br)cnc2N)C1 (configuration not stated)	-11.8%
Cc1cc(C)cc(N(C(C)C(=O)NCCC2=CCCCC2)S(C)(=O)=O)c1 (configuration not stated)	15%
CCN1CCCC1CNC(=O)C(=O)NC (configuration not stated)	-17.4%
COC(=O)N/N=C(\C)c1ccc2ccccc2c1OC(F)F	-30%
Cn1c(SCC(=O)NC2CCCCC2)nnc1-c1ccc(N)cc1	-10.1%
O=C(CC1C(=O)NCCN1Cc1ccc(-c2ccccc2)cc1)NCCCn1cccn1 (configuration not stated)	-27.9%
COc1ccc(Cl)cc1NC(=O)CCc1nnc2ccc(N3CCN(C)CC3)nn12	58% (active)
CC1(C)C2C/C(=N\O)C(C)(/[N+]([O-])=C/c3cccc([N+](=O)[O-])c3)CC21 (configuration not stated)	62.4% (active)
O=C(Nc1cccc(Cl)c1)Nc1nnc(CSCCOc2ccc(Cl)cc2)s1	67.8% (active)
Cc1ccc(NCC(=O)N/N=C/c2cc3ccccc3nc2Cl)cc1	-21.8%
